This is a sample that favours compounds with a hit; in the whole collection about 5.7% have one here.
KB-3-1 cytotox = qHTS assay for MDR1-selective chemotherapeutics: Primary screen using the parental adenocarcinoma cell KB-3-1. KB-3-1 viability, CellTiter-Glo ATP luminescence, 72 h. Potency, µM (highest dose often 46.1 µM), most hits filed as cytotoxic. hit rate 1.4% among 400,000; further: nearly all actives have a fitted effect of over 60% in size
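KB-3-1 parental drug-naive adenocarcinoma cells in DMEM/10% FBS, incubated 72 h at 37 C with pin-transferred compounds across a concentration series. Viability by CellTiter-Glo luminescence; concentration-response curves fitted after normalization.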
HT1080 IDH1KD tx = qHTS for induction of synthetic lethality in tumor cells producing 2HG: qHTS for the HT-1080-IDH1KD cell line | AID 686971, 2013 | Potency, µM (titrated, usually from 46.1 µM), without a hit: at the top dose activity, negative = toxicity, most hits filed as cytotoxic | hit rate 2% among 360,000 | HT-1080 IDH1 knockdown viability, ATP luminescence, 48 h;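 further: 0% = DMSO wells and -100% = cell-free medium wells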
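IDH1KD HT-1080 cells, 750/well, RPMI + 5% FBS; compound pinned after 2 h settling; 48 h, 37 °C; CellTiter-Glo luminescence; % activity normalised to DMSO and no-cell wells; curves fitted, classed by r2 and efficacy.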
HT1080NT lethal = qHTS for induction of synthetic lethality in tumor cells producing 2HG: qHTS for the HT-1080-NT fibrosarcoma cell line | hit rate 1.6% among 360,000 | HT-1080-NT fibrosarcoma viability, CellTiter-Glo ATP luminescence, 48 h | AID 686970, 2013 | Potency, µM (series often up to 46.1 µM), without a hit: top-dose activity, negative = less viability, most hits filed as cytotoxic;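 further: NT is the 2HG producing partner of a matched IDH1 knockdown line; 0% = DMSO-treated cells and -100% = media-only wells without cells; nearly all actives have a fitted effect of over 55% in size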
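A 48-hour cytotoxicity screen used HT-1080-NT cells plated 2 hours before compound delivery. ATP-based CellTiter-Glo luminescence measured viability, normalized to DMSO and no-cell controls.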
KB-V1 MDR tox = qHTS assay for MDR1-selective chemotherapeutics: Primary screen using the drug-selected MDR subline cells KB-V1; KB-V1 MDR cells viability, CellTiter-Glo, 72 h; hit rate 3.4% among 400,000; AID 1347076, 2019; Potency, µM (top dose mostly 46.1 µM), most hits filed as cytotoxic; further: nearly all actives have a fitted effect of over 60% in size
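In this primary screen, KB-V1 cells overexpressing P-gp are incubated with library compounds (lowest to highest concentration) for 72 h at 37 degrees C before a luminescent ATP viability read.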
* = called active by the depositor; i = inactive; ? = inconclusive; . = no result shown; ! = a repeat was not active. The call rests on the fitted dose curve; in most records, active means well fitted curve in the direction sought with a large enough effect; inconclusive means small, poorly fitted or top-dose-only effect, or another doubt; inactive means no such curve, though single readings can be large; an effect the other way counts as inactive or inconclusive. Unless noted, on the % scale 0 is the no-effect control and ±100 the full control effect; potency means the concentration at half of the fitted maximal effect.

SMILES | KB-3-1 cytotox | HT1080 IDH1KD tx | HT1080NT lethal | KB-V1 MDR tox
CCC(=O)N1CCc2cc(S(=O)(=O)NCCC(=O)Nc3ccc(C)cc3)ccc21 | i | . | . | i
CCCCN1CC(c2nc3ccccc3n2CCCCOc2ccccc2C)CC1=O (stereo not drawn) | i | . | . | ?
O=C(C1=C[C@H](c2ccccc2)C[C@H](OCc2ccc(CO)cc2)O1)N1CCN(Cc2ccccc2)CC1 | i | -8.7% | -15.2% | i
O=C(CCC(=O)N1CC2CCCN2c2ccccc21)NCc1cccc(Cl)c1 (stereo not drawn) | i | . | . | i
CCOC(=O)CSc1nc2c(c(=O)[nH]1)C(C)(CC)Cc1ccccc1-2 (stereo not drawn) | ? | 5.8µM* | ? | ?
OC(c1cc(-c2ccc(C(F)(F)F)cc2)nc(C(F)(F)F)c1)C1CCCCN1 (stereo not drawn) | i | ? | ? | i
CC(=O)N1CC(=O)N=C1SCC(=O)Nc1nc(C)c(-c2ccccc2)s1 | ? | ? | ? | 13µM*
CCOC(=O)N1CCN(c2c(NCc3ccccc3OC)c(=O)c2=O)CC1 | i | -5.4% | -2.6% | i
Cc1ccc(NC(=O)c2ccc(NCCCN3CCOCC3)c([N+](=O)[O-])c2)cc1Cl | 8.2µM* | 18.4µM* | 18.4µM* | 23.1µM*
O=C(CSc1nc2ccccc2n1-c1ccccc1)Nc1ncc(Cl)cc1Cl | 5.17µM* | -22.3% | -3.0% | ?
COCCCNCCOCCOc1ccc(Cl)cc1C(C)(C)C | i | ? | -27.6% | 18.4µM*
COc1ccc(-c2cc(C(=O)Nc3sc4c(c3C#N)CCCC4)c3ccccc3n2)cc1 | i | -1.5% | -1.2% | ?
CN(Cc1ccccc1)S(=O)(=O)c1ccc(Cl)c(C(=O)NCc2ccc3c(c2)OCO3)c1 | i | -11.4% | -5.6% | 11.6µM*
Cc1[nH]n2c(=O)c3c(nc2c1-c1ccccc1)CCC3 | i | -21.2% | -15.0% | i
c1ccc(COc2cccc(CN3CCN(c4ccccn4)CC3)c2)cc1 | i | 1.7% | 4.4% | 18.4µM*
CC(C)c1ccc(CC(=O)N2CCC2(C)C(=O)Nc2ccc3c(c2)OCCO3)cc1 (stereo not drawn) | i | -27.3% | -19.9% | 16.4µM*
COc1ccc(CCNC(=O)Cn2nc(C)n3c(cc4cc(F)ccc43)c2=O)cc1OC | i | . | . | i
CCOC(=O)N1CCN(C(=O)CN(c2ccc(C)cc2C)S(=O)(=O)c2ccccc2)CC1 | i | . | . | i
CCCN(C(=O)/C=C/c1ccc(S(=O)(=O)N(CC)CC)cc1)C1CCS(=O)(=O)C1 (stereo not drawn) | i | 6.2% | 3.5% | 23.1µM*
CCOc1ccc(NC(=O)COC(=O)c2ccccc2OCC(=O)N(C)C)cc1 | ? | . | . | i
c1ncc2snnc2n1 | i | . | . | i
COc1ccc2c(c1)c1c(c(=O)n(Cc3ccccc3)c(=O)n1CC(=O)Nc1ccccc1F)n2C | ? | . | . | i
CCSc1nnc(NC(=O)CSc2nnc(Cc3cccn3C)n2CCc2ccccc2)s1 | i | -9.2% | 1.2% | 8.2µM*
C/C=C/c1ccc(OCCCCN2CCN(CC)CC2)c(OC)c1 | i | -16.3% | -14.1% | i
Fc1ccc(COc2ccc3ccccc3c2CNc2nn[nH]n2)cc1 | i | ? | ? | i
SMILES | KB-3-1 cytotox | HT1080 IDH1KD tx | HT1080NT lethal | KB-V1 MDR tox
O=C(CCCCCN1C(=O)CCC1=O)Nc1ccc(Cl)c(C(F)(F)F)c1 | i | ? | -30.0% | 16.4µM*
CCc1cccc(C)c1NC(=O)C(CC)Sc1nc2ccncc2[nH]1 (stereo not drawn) | i | . | . | i
COc1ccccc1NS(=O)(=O)c1cc(NC(=O)c2ccccc2)ccc1N1CCCC1 | i | . | . | i
CC(C)NC(=O)C1CCN(c2nc3ccccc3nc2C(F)(F)F)CC1 | i | . | . | ?
C/C(=N\Nc1nc(C(C)(C)C)cs1)c1ccc(O)cc1 | i | -5.9% | -6.0% | i
N#Cc1c(N)[nH]c2ccc(Sc3ccccc3)cc12 | 2.31µM* | 7.31µM* | 3.26µM* | 3.26µM*
Cc1nnc(SCCn2c(N3CCC(C)CC3)nc3c2c(=O)n(C)c(=O)n3C)s1 | ? | -0.1% | 3.8% | 11.6µM*
Cc1cccc(-c2c3c(=O)n(C)c(=O)n(C)c3cn2C(C)(C)C)c1 | i | -8.0% | -22.2% | i
NCCCN(Cc1ccc(Cl)c(Cl)c1)c1ccc(Br)cn1 | . | 11.2µM* | ? | .
Clc1ccc(C2=Nn3c(nnc3-c3n[nH]c4c3CCC4)SC2)cc1Cl | ? | ? | -29.4% | 4.61µM*
CCCCOCCCNC(=O)C[C@@H]1C[C@@]2(C(=O)OCC)CCCC=C2N(Cc2cccc3ccccc23)C1=O | ? | ? | ? | 18.4µM*
COc1ccc(NC(=O)C(NC(=O)OC(C)(C)C)C(C)OCc2ccccc2)cc1 (stereo not drawn) | i | ? | -28.2% | 4.11µM*
CCc1cc(C(=O)Cc2ccc(F)cc2)c(O)cc1O | ? | ? | ? | 16.4µM*
COCCn1c(C2CCCCC2)nc2sc3ccccc3c(=O)c2c1=O | i | 3.0% | ? | 4.11µM*
COc1ccc(Br)c(Cn2c(C)c(C(=O)N(C)Cc3ccc(F)cc3)sc2=O)c1 | ? | ? | 1.5% | 8.2µM*
CC(=O)N(Cc1cc(=O)[nH]c2ccccc12)c1ccccc1 | i | 0.0% | 2.4% | i
O=C(Nc1ccc(N2CCN(c3ncccc3C(F)(F)F)CC2)nc1)c1cccs1 | 16.4µM* | 20.6µM* | 18.4µM* | 18.4µM*
CCCCOn1c(C)c(C(=O)OCC)c2c3no[n+]([O-])c3ccc21 | i | -14.0% | 1.8% | i
O=C(/C=C/c1ccccc1)Nc1cccc(S(=O)(=O)Nc2ccccc2F)c1 | i | -13.4% | 2.2% | 9.2µM*!
COc1ccc(C)cc1NS(=O)(=O)c1cc(Br)cc2c1N(C(C)=O)C(C)C2 (stereo not drawn) | i | . | . | i
CC(C)OCCCN(C)C1CCN(S(=O)(=O)c2csc(C(N)=O)c2)CC1 | i | 8.6% | 12.3% | ?
CC1(C)COCN1S(=O)(=O)c1ccc(C(=O)Nc2nnc(-c3ccc(Cl)s3)o2)cc1 | ? | 2.82µM* | ? | i
CC(=O)C(C(C)=O)c1c(Cl)c(O)c(O)c2c(C(=O)c3ccccc3)coc12 | 13µM* | 11.6µM* | ? | ?
CCCCc1nc2n[nH]c(N)c2c2c1CCCC2 | 4.11µM* | -10.9% | -19.1% | 0.517µM*
Cc1c(-c2nsc(NC(=O)c3cccs3)n2)nnn1-c1ccc(Cl)cc1 | i | . | . | i
CCOC(=O)c1c(N/N=C/c2cccnc2)n[nH]c1C | 9.2µM* | ? | ? | 5.8µM*

Bioassay records: PubChem, National Center for Advancing Translational Sciences (NCATS)
